PubChem BioAssay AID1851 (National Center for Advancing Translational Sciences (NCATS), 2009)
Among all 16,000 compounds or so, about 5,800 (36%) were called active. Not shown: some 23% with an inconclusive outcome. The call rests on the fitted dose curve; in most records, active means well fitted curve in the direction sought with a large enough effect; inconclusive means small, poorly fitted or top-dose-only effect, or effect the other way; inactive means no such curve, though single readings can be large or run the other way. Some of the results follow.

What follows are compounds tested against Cytochrome P450 2C19 (Homo sapiens) (UniProt P33261) (assay: Cytochrome panel assay with activity outcomes). Conditions: recombinant CYP, pro-luciferin dealkylation, luminescence, p450-cyp2c19; series mostly up to 57.1 µM.
Chain of Cytochrome P450 2C19 (Homo sapiens) (P33261 whole entry, looked up): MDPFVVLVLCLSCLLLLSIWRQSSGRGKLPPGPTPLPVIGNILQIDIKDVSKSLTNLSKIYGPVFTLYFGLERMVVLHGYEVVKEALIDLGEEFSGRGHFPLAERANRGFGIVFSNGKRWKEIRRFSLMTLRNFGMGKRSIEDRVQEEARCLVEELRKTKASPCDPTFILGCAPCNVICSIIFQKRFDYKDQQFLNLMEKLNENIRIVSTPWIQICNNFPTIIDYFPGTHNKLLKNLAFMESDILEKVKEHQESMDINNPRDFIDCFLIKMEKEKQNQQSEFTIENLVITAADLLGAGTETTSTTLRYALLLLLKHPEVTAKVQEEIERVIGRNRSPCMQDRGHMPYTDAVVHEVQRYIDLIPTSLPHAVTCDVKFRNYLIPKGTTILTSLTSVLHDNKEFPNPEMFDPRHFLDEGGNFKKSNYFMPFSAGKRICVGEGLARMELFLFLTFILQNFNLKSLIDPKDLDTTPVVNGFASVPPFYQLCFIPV
On the % scale 0 is the no-effect control and ±100 the full control effect.

SMILES	activity, negative = inhibition	AC50
CCCCSc1nc(C)cc(C)c1S(=O)(=O)c1ccccc1C	–	0.562 µM (active)
CC1(C)CC(=O)C2=C(C1)Oc1nc3ccccc3cc1C2C(C#N)C#N (configuration not stated)	–	inactive
CCOC(=O)NCN1C(=O)C2C3C=CC(C3)C2C1=O (configuration not stated)	–	28.2 µM (active)
O=C(O)CN(CCN(CC(=O)O)CC(=O)O)CC(=O)O.[Cu]	-41.9% [at 11.4 µM] (inactive)	–
CCCC/C=C/C(NC(=O)c1ccc(-c2ccccc2)cc1)c1ccccc1 (configuration not stated)	–	inactive
O=C(NCc1ccccc1)c1cccc(COc2cccc(Cl)c2)c1	–	7.08 µM (active)
COc1ccc(Nc2ncnc3sc(-c4ccccc4)cc23)cc1	–	3.16 µM (active)
Clc1ccc2c(c1)C1=C(C(c3ccncc3)O2)C(c2ccc(Br)cc2)n2ncnc2N1 (configuration not stated)	–	0.708 µM (active)
CCCCCCCCCCCCCCCCCC(=O)O[C@H](CC(=O)O)C[N+](C)(C)C	–	inactive
Cn1nnnc1SCC(=O)Nc1ccccc1[N+](=O)[O-]	–	inactive
CN1CCN(CC(=O)N2c3ccccc3C(=O)Nc3cccnc32)CC1	–	inactive
COc1ccc(/C=N/NC(=O)c2ccn[nH]2)cc1COc1ccc(Cl)cc1	–	2 µM (active)
O=C1CCCCC(=O)c2ccccc2N1	–	inactive
CCOc1cc(/C=C2\N=C(C)OC2=O)cc(Br)c1OCC(=O)OC	–	inactive
COc1ccccc1-n1c(SCC(=O)N2CCCC2)nc2cccnc21	–	inactive
C[C@@H]1C[C@H](C)CN(S(=O)(=O)c2cc(Cl)c(Oc3ccc([N+](=O)[O-])cc3Cl)c(Cl)c2)C1	-27.5% [at 11.4 µM] (inactive)	–
CCc1nnc(NC(=O)C2Cc3ccccc3CN2S(=O)(=O)c2ccc(C)cc2)s1 (configuration not stated)	–	0.631 µM (active)
COc1ccc2c(c1)Cc1sc(NC(=O)c3ccco3)nc1-2	–	14.1 µM (active)
FC(F)(F)c1ccccc1-c1cc(NCc2cccs2)ncn1	–	0.794 µM (active)

SMILES	activity, negative = inhibition	AC50
CCOc1ccccc1Nc1ccc(N)cc1S(=O)(=O)O	-16.1% [at 11.4 µM] (inactive)	–
Cc1nc2cnc(N3CCN(C)CC3)nc2n(-c2ccccc2)c1=O	–	inactive
Cc1ccccc1-n1cnc2cc(NCc3cccs3)ccc21	–	2.51 µM (active)
Cc1cnc(CNc2ccnc(-c3ccccc3C(F)(F)F)n2)cn1	–	inactive
CCC/C=C(\CCC)C(NS(=O)(=O)c1ccc(Cl)cc1)c1ccccc1 (configuration not stated)	–	0.398 µM (active)
O=C(NC1CCCC1)C(c1ccc(F)cc1)N(Cc1ccc(F)cc1)C(=O)c1ccn[nH]1 (configuration not stated)	–	5.01 µM (active)
N#Cc1ccc(C(c2nnnn2C2CCCC2)N2CCC(Cc3ccccc3)CC2)cc1 (configuration not stated)	–	3.55 µM (active)
Cc1cccc(C)c1OC[C@H](C)N	–	inactive
O=c1c(-c2ccccc2)nc2cnc(N3CCOCC3)nc2n1-c1ccccc1	–	inactive
CCCCS(=O)(=O)NC1=NCN(Cc2ccco2)CN1	–	inactive
CCn1c(-c2ccccc2Cl)nn(CC(=O)Nc2ccc(OC)cc2)c1=S	–	3.55 µM (active)
COc1ccc(NC(=O)c2cccs2)c([N+](=O)[O-])c1	–	inactive
Cc1ccc(C(=O)Nc2cc(Cl)ccc2OC(=O)c2ccc(C)cc2)cc1	–	11.2 µM (active)
O=C(N/N=C/c1ccc([N+](=O)[O-])s1)c1ccccc1Br	–	28.2 µM (active)
O=C(CCS(=O)(=O)c1cccc2nsnc12)NC1CCCCC1	–	11.2 µM (active)
Cn1c(-c2ccc(CN3CCCCC3)o2)nc2ccccc21	–	inactive
Cc1cc(C)c(C(N)=O)c(NC(=O)Nc2ccccc2)n1	–	inactive
O=[N+]([O-])c1ccccc1N/N=C/c1c[nH]c2ccccc12	–	10 µM (active)
Cc1cnc(CNc2ccnc(-c3ccccc3C)n2)cn1	–	inactive

SMILES	activity, negative = inhibition	AC50
O=C(O)c1cccnc1C(=O)O	–	inactive
COC(=O)N1CCC[C@@]2(CCN(C(=O)Nc3ccccc3)C2)C1	–	inactive
c1ccc([P+](CC[P+](c2ccccc2)(c2ccccc2)c2ccccc2)(c2ccccc2)c2ccccc2)cc1	-40.8% [at 11.4 µM] (inactive)	–
Cc1ccc(Cl)c(Nc2ccccc2C(=O)O)c1Cl	–	inactive
CCOC(=O)C1=C(C)NC(=O)N[C@@H]1c1coc2cc(C)cc(C)c2c1=O	-27.2% [at 11.4 µM] (inactive)	–
N/C(=N\OC(=O)Cc1ccc(Cl)cc1)c1cccnc1	–	15.8 µM (active)
Cc1cccc(Cn2cnc3c(NS(C)(=O)=O)c(C)c(C)cc32)c1	–	3.98 µM (active)
Cn1c(=O)c2[nH]c(-c3ccccc3)nc2n(C)c1=O	–	inactive
Cc1ccc(C(CC(=O)c2ccco2)SCCO)cc1 (configuration not stated)	–	2.82 µM (active)
CC(C)(C)c1cc2c(O)c(c1)Cc1cc(C(C)(C)C)cc(c1O)Cc1cc(C(C)(C)C)cc(c1O)Cc1cc(C(C)(C)C)cc(c1O)Cc1cc(C(C)(C)C)cc(c1O)Cc1cc(C(C)(C)C)cc(c1O)Cc1cc(C(C)(C)C)cc(c1O)Cc1cc(C(C)(C)C)cc(c1O)C2	-8.28% [at 11.4 µM] (inactive)	–
CN(Cc1ccco1)c1ncncc1-c1ccccc1C(F)(F)F	–	3.98 µM (active)
CC(C)(C)C1CCC(OCC(O)CN2CCN(c3ccccc3)CC2)CC1 (configuration not stated)	–	inactive
Cc1n[nH]c(C)c1S(=O)(=O)N1CCOCC1	–	inactive
CC(=O)NCCc1c[nH]c2ccc(O)cc12	–	inactive
CCCCn1nnnc1SCC(=O)N1CCCC1	–	25.1 µM (active)
CNc1ncnc2ccc(-c3ccccc3C#N)cc12	–	inactive
O=C(c1cccc(F)c1)N1CCC2(CCCN(c3cccc(-c4ccccc4)c3)C2)CC1	–	7.94 µM (active)
CCOC(=O)CN(C(=O)CCC(=O)Nc1cc(C)on1)C(C(=O)NC1CCCC1)c1cccnc1 (configuration not stated)	–	28.2 µM (active)
COC(=O)CSc1ccc(C#N)c(SCC(=O)OC)c1	–	11.2 µM (active)
